Assay outcomes from PubChem.
rTrxR1 inhibitor: qHTS Assay for Inhibitors of Mammalian Selenoprotein Thioredoxin Reductase 1 (TrxR1): qHTS; Thioredoxin reductase 1, cytoplasmic (Rattus norvegicus), O89049; recombinant rTrxR1, NADPH fluorescence consumption, selenite substrate; Potency, µM (highest dose often 114 µM), inactives show top-dose activity change, negative = inhibition, hits mostly inhibitors; hit rate 1% among 390,000; further: on the % scale 0 is the no-effect control and ±100 the full control effect; nearly all actives have a fitted effect of over 65% in size
Target sequence (O89049 whole entry, looked up): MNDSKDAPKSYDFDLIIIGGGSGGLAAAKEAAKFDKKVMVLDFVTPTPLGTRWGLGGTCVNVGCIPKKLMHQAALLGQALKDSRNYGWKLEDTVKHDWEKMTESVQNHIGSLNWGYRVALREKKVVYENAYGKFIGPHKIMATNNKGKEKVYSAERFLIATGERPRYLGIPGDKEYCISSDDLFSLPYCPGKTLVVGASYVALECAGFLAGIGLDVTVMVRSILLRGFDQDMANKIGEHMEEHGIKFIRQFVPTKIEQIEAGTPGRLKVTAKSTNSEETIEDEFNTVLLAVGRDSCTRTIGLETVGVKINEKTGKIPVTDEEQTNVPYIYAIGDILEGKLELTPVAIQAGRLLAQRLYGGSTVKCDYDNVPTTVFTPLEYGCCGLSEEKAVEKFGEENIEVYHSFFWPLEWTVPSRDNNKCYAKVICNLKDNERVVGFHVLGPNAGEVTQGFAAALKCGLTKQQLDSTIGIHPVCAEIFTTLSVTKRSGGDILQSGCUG
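Rat TrxR1 (90 nM in the dispensed reagent) was pre-reduced with 400 uM NADPH for 5 min at room temperature, then incubated with compound for 15 min. After 400 uM selenite was added, NADPH fluorescence (Ex 340/Em 450 nm) was followed for 8 min.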
Nrf2 inh: Nrf2 qHTS screen for inhibitors. A549 ARE-Fluc reporter, luciferase luminescence, 18-24 h. Potency, µM (doses to about 46 µM), for inactives: at the top dose activity change, negative = inhibition, actives largely listed as inhibitors. AID 504444, 2011. hit rate 2.1% among 360,000; further: on the % scale 0 is the no-effect control and ±100 the full control effect; nearly all actives have a fitted effect of over 60% in size
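Nrf2 activity is the BugLite luminescence, read 15 min after reagent at room temperature, following CellTiter-Fluor cytotoxicity readout (30 min, 37C). Compound titrations were applied for 18-24 h to 5000 A549 ARE_Fluc cells/well in 5% FBS OPTI-MEM.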
IDH1 R132H inh: qHTS for Inhibitors of mutant isocitrate dehydrogenase 1 (IDH1): qHTS. Isocitrate dehydrogenase [NADP] cytoplasmic (Homo sapiens), O75874. IDH1-R132H enzyme, NADPH consumption, diaphorase/resazurin fluorescence. Potency, µM (highest dose often 76.6 µM), for inactives: at the top dose activity change, negative = inhibition, most hits filed as inhibitors. hit rate 0.093% among 390,000. AID 602179, 2012; further: on the % scale 0 is the no-effect control and ±100 the full control effect; nearly all actives have a fitted effect of over 65% in size
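IDH1-R132H (0.5 ug/mL) preincubated 30 min with compound, then NADPH (0.016 mM) and alpha-KG (2 mM) added; 80 min at RT, pH 7.5. Remaining NADPH coupled via diaphorase/resazurin to fluorescence (540/590 nm); concentration-response curves normalized to no-enzyme control.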
TrxR1 substrate: qHTS Assay for Substrates of Mammalian Selenoprotein Thioredoxin Reductase 1 (TrxR1): qHTS | Thioredoxin reductase 1, cytoplasmic (Rattus norvegicus), O89049 | purified TrxR1 substrate turnover, NADPH consumption readout | Potency, µM (series often up to 114 µM), for inactives: at the top dose activity change, negative = substrate turnover | AID 588456, 2011 | hit rate 0.01% among 390,000; further: on the % scale 0 is the no-effect control and ±100 the full control effect; nearly all actives have a fitted effect of over 50% in size
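Rat TrxR1, dispensed at 90 nM, was prereduced with 400 uM NADPH (final) for 5 min at ~22 deg C, then incubated with compound 15 min before 400 uM selenite. A first-read NADPH fluorescence drop versus no-compound background flagged substrates.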
Mito fusion act: qHTS Assay for Small Molecule Inhibitors of Mitochondrial Division or Activators of Mitochondrial Fusion; S. cerevisiae fusion-defective mutant growth rescue, CellTiterGlo 48 h; Potency, µM (series often up to 46.1 µM), for the others: top-dose growth rescue (activation), hits mostly activators; hit rate 0.23% among 320,000; further: % of control where 0% means no effect; nearly all actives have a fitted effect of over 45% in size
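Luminescent cell viability in 1536-well qHTS format served as the measure of rescued growth in ts fusion-mutant S. cerevisiae cultured on non-fermentable YPEG for 48 hours at 37C.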
A549 viability: Nrf2 qHTS screen for inhibitors: counterscreen for cytotoxicity; A549 ARE-Fluc cells, CellTiter-Fluor viability, 18-24 h; Potency, µM (series often up to 46 µM), without a hit: at the top dose activity change, negative = cytotoxicity, actives largely listed as inhibitors; hit rate 0.16% among 390,000; further: on the % scale 0 is the no-effect control and ±100 the full control effect
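A549 ARE-Fluc cells in 5% FBS OPTI-MEM, 5000 cells/well, rested 2 h then exposed to compounds in concentration-response for 18-24 h at 37 °C. Viability by CellTiter-Fluor fluorescence (Ex 405/Em 525) after 30 min; luciferase luminescence (BugLite, 15 min, RT) read afterwards.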
Numbers without * were called inactive; u = inconclusive; x = no result given; ! = repeats disagree; [ ] = remark or other dose. Compounds with a hit are over-represented: about 3.1% of the library has one in this group of screens. The call rests on the fitted dose curve; in most records, active means well fitted curve in the direction sought with a large enough effect; inconclusive means small, poorly fitted or top-dose-only effect, or another doubt; inactive means no such curve, though single readings can be large; an effect the other way counts as inactive or inconclusive. Potency means the concentration at half of the fitted maximal effect.

SMILES | rTrxR1 inhibitor | Nrf2 inh | IDH1 R132H inh | TrxR1 substrate | Mito fusion act | A549 viability
COc1cc(C(C[N+](=O)[O-])c2c(-c3ccccc3)cc3ccccn23)cc(OC)c1OC (stereo not drawn) | 1.8µM* | -54% | 0% | 0% | -8% | -10%
COc1cc(/C=C(\C#N)c2nc3ccc(C)cc3[nH]2)c([N+](=O)[O-])cc1OC | -8% | u | 7% | -4% | -3% | u
Nc1ccc(-c2cnc(N)c(C(=O)c3cccnc3)n2)cn1 | -18%[57.1 µM] | 15µM* | -9% | -5%[57.1 µM] | x | u
Cc1ccc(S(=O)(=O)c2nc(-c3ccco3)oc2SCC(N)=O)cc1 | 79µM* | -10% | 0% | u | -6% | 0%
CN(C)CCCN(C(=O)c1ccc2c(c1)OCCO2)c1nc2cc3c(cc2s1)OCO3 | 2% | 10% | 2% | -5% | -4% | u
CCCCOc1cccc(C(=O)NC(=S)Nc2cccnc2)c1 | 25µM* | -2% | -1% | -12% | 0% | 14%
CCS(=O)(=O)N1CCN(c2ncnc3sc(C)c(C)c23)CC1 | 9% | -13% | 1% | 6% | 4% | 2%
CC(C)c1ccc(NCCC(=O)c2cccs2)cc1 | 2.8µM* | u | 6% | -4% | 1% | 17%
CCOc1ccccc1-n1ccnc(NCc2ccc(F)cc2)c1=O | 16%[57.1 µM] | u | 4% | 7%[57.1 µM] | x | 8%
COc1cccc(Cn2nnc(C(=O)Nc3cc(C)ccc3OC)c2N)c1 | 2%[57.1 µM] | -14% | -1% | -1%[57.1 µM] | 0% | 11%
C=CCOC(=O)c1[nH]c2c(c1C)C(=O)CC(c1cc(OC)c(OC)c(OC)c1)C2 (stereo not drawn) | -16%[57.1 µM] | 10µM* | -5% | -7%[57.1 µM] | 1% | -30%
Cc1cc(C)c(NC(=O)c2ccc(CN3CCc4ccccc4C3)cc2)c(C)c1 | -2% | 23µM* | 2% | -8% | 4% | u
COc1ccc(C2c3c(n(C)c4ccccc34)C(=O)N2CC(=O)Nc2ccc(C)c(Cl)c2)cc1 (stereo not drawn) | 13% | 0% | -25% | -4% | x | 0%
Cc1ccc(CN2CCOCCS2(=O)=O)cc1 | -1% | x | x | -3% | x | x
CCC(NC(=O)c1cc(COc2ccc(F)cc2Cl)on1)c1ccncc1 (stereo not drawn) | 14% | 16µM* | 0% | -7% | 1% | u
O=C(CCOc1ccccc1)NO | 14% | x | x | 3% | x | x
O=C(C[n+]1ccccc1Cl)c1ccc(F)cc1 | 5% | x | x | 3% | x | x
CC(=O)Oc1c(Cl)cc(Cl)cc1/C=C/c1ccc2ccccc2n1 | 12% | 16% | 10% | 19% | -4% | 9%
CN(CCO)c1cc(N2CCC3(CC2)OCCO3)c2nonc2c1[N+](=O)[O-] | 28µM* | -4% | 7% | -33% | -5% | -18%
CCOc1ccccc1C(c1c(O)nc(SC)[nH]c1=O)c1c(O)nc(SC)[nH]c1=O | u | 16% | 4% | 1% | x | 1%
O=C(Cn1cnc2ccccc2c1=O)Nc1ccc2c(c1)OCO2 | 24% | u | 3% | -1% | -1% | 9%
CCc1ccc(/C=C/C(=O)c2c(C)cc(C)[nH]c2=O)cc1 | -6%[57.1 µM] | 18µM* | 3% | -12% | -5% | -23%
COc1cccc(CN2c3ccc(Br)cc3C(=O)CS2(=O)=O)c1 | 2.2µM* | 9% | 11% | -2% | -4% | 0%
Clc1ccc(Cn2c(/C=C/c3ccco3)nc3ccccc32)cc1 | 45µM* | 21% | 1% | 13% | u | -3%
COc1ccc2nc(NC(=O)C3CCN(S(=O)(=O)c4cccc5nsnc45)CC3)sc2c1 | 5% | 16µM* | -1% | -6% | 7% | -20%
SMILES | rTrxR1 inhibitor | Nrf2 inh | IDH1 R132H inh | TrxR1 substrate | Mito fusion act | A549 viability
O=C(CCCN1CCC(O)(c2cccc(C(F)(F)F)c2)CC1)c1ccc(F)cc1 | 8%[57.1 µM] | 15% | x | 6%[57.1 µM] | 23µM*! | -10%
CCCCOc1ncnc2c1[nH]c1ccc(F)cc12 | 4% | 2.1µM* | -3% | 8% | -4% | -17%
CCCCCC(=O)Nc1cccc(C2=NOC3(C2)C[C@@H](C(N)=O)N(C(=O)CC(c2ccccc2)c2ccccc2)C3)c1 (stereo partly drawn) | 4%[57.1 µM] | 21µM* | -3% | -3%[57.1 µM] | 3% | u
C/C=C(\C)NNC(=O)Cc1ccc(OC)cc1 | 6% | x | x | 3% | x | x
COc1ccc(C(=O)Nc2nnc(C(C)C)s2)cc1OC | 79µM* | 0% | -8% | 4% | x | -5%
CN1C(=O)Cc2cc(S(=O)(=O)NCc3ccccc3Cl)ccc21 | 27% | 3% | -13% | 3% | x | 17%
CC(=O)c1c(C)[nH]c(C(=O)CSc2nnc(-c3ccccc3)o2)c1C | 10% | 21µM* | 0% | -5% | 3% | -14%
Cc1ccc(C(=O)N/N=C/c2ccc([N+](=O)[O-])s2)cc1 | 26% | 16µM* | 12% | 14% | 12% | u
Cc1ccc(NS(=O)(=O)c2cc3c4c(cccc4c2)C(=O)NC3=O)cc1C | 6% | 15µM* | -21% | -5% | -3% | -9%
COC(=O)N1C(=O)[C@](c2ccc(Cl)cc2)(C(C)C)N1C(=O)OC | 7.9µM* | u | 12% | 4% | -1% | 3%
O=C1CC(Nc2ccc(N3CCOCC3)cc2)C(=O)N1c1ccccc1 (stereo not drawn) | u | -2% | 2% | 13% | -7% | 6%
CCOc1ccc(NS(=O)(=O)c2ccc(C(=O)N(C)Cc3cccc(OC)c3OC)cc2)cc1 | -10% | 15µM* | 2% | -16% | 5% | -7%
Cn1ccnc1Sc1cc(NCCCO)c([N+](=O)[O-])c2nonc12 | u | -4% | 5% | 9%[57.1 µM] | -9% | u
